Compound activity from PubChem.
M1 ag = human M1 muscarinic receptor agonism; actives 0.33% (n = 360,000); CHO-K1 hM1, Fluo-8 calcium fluorescence, agonist mode; 0% DMSO, 100% acetylcholine EC100; AID 588814; P11229; activation, % at 3 µM;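 active means activation above the run's mean compound activation plus 3 SD, cut at about 16% in these data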;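 further: peak over basal fluorescence ratio within a 140 s kinetic read after compound addition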
Target sequence (P11229 whole entry, looked up): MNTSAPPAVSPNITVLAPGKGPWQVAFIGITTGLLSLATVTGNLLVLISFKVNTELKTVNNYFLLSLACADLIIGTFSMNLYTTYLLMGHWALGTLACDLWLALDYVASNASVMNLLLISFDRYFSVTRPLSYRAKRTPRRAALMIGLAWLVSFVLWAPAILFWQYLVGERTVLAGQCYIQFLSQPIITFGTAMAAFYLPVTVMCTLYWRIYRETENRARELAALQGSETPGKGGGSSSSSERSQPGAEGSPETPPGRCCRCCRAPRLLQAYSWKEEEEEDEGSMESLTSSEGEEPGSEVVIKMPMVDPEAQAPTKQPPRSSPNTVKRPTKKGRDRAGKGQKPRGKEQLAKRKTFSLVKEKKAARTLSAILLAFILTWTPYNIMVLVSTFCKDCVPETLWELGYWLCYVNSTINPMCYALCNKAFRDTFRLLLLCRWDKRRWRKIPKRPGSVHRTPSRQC
CHRM1 antagonist = antagonists of human M1 muscarinic receptor; P11229; CHO-K1 hM1, Fluo-8 calcium fluorescence, ACh EC80 antagonist; inhibition, % at 3 µM; actives 1.3% (n = 360,000); AID 588852;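 active means percent inhibition above its own plate's cutoff, namely the mean of that plate's compound wells plus 3 SD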;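 further: peak over basal fluorescence ratio during 140 s after agonist addition; 0% = ACh EC80 plus DMSO and 100% = DMSO alone without agonist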
CHO-K1 Ca antag = counter-screen for M1 antagonists: effect in parental CHO-K1 cells. inhibition, % at 3 µM. ATP-induced calcium, Fluo-8 fluorescence. actives 0.6% (n = 360,000). AID 602250;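 active means inhibition above a per-plate cutoff, the plate's mean sample inhibition plus 3 SD, cut at about 24% in these data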;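 further: 0% = DMSO plus EC80 ATP and 100% = DMSO alone without ATP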
CHO-K1 Ca ag = nonselective activator or artifact in parental CHO-K1 cells; Fluo-8 calcium fluorescence; scaled to maximal ATP response, vehicle zero; activation, % at 3 µM; actives 0.48% (n = 360,000); AID 602248; in the data active means activation above about 15%;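 further: untransfected CHO-K1 host cells lacking M1 receptor as counterscreen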
CHO-K1 Ca PAM = counter-screen for M1 PAMs: effect in parental CHO-K1 cells; ATP EC20, Fluo-8 calcium fluorescence; 0% at ATP EC20, 100% at ATP max; activation, % at 3 µM; actives 0.02% (n = 360,000);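 active means activation above the run cutoff, the mean activation of all test compounds plus 3 SD, cut at about 40% in these data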;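 further: peak over basal fluorescence ratio in a 140 s read after ATP addition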
CHRM1 PAM = potentiates human M1 receptor response to acetylcholine | activation, % at 3 µM | P11229 | CHO-K1 hM1, Fluo-8 calcium fluorescence, ACh EC20; 0% = ACh EC20, 100% = maximal ACh | actives 0.088% (n = 360,000) | AID 588819; in the data active means activation above about 19%, passing the limit was not always enough
Numbers without * were called inactive. Hits are enriched below; roughly 2.3% of the tested compounds scored in any of these assays.

Cc1ccc(S(=O)(=O)N2CCOCC2)cc1NC(=O)CSc1nnnn1C1CC1 was read as M1 ag -4, CHRM1 antagonist -6, CHO-K1 Ca antag -8, CHO-K1 Ca ag 0, CHO-K1 Ca PAM 3 and CHRM1 PAM 2.
O=C(NCCN1CCOCC1)C1CCN(c2ncnc3c2sc2cccc(F)c23)CC1 was read as M1 ag -4, CHRM1 antagonist 0, CHO-K1 Ca antag 14, CHO-K1 Ca ag 1, CHO-K1 Ca PAM 7 and CHRM1 PAM -3.
Cc1ccc(NC(=O)/C(=C\c2ccc([N+](=O)[O-])cc2)NC(=O)c2ccccc2)cc1 was read as M1 ag -3, CHRM1 antagonist 0, CHO-K1 Ca antag 0, CHO-K1 Ca ag 0, CHO-K1 Ca PAM 6 and CHRM1 PAM 2.
COc1ccc(C(=O)O)cc1S(=O)(=O)NCCCN1CCCC1=O was read as M1 ag -1, CHRM1 antagonist -20, CHO-K1 Ca antag 25*, CHO-K1 Ca ag 0, CHO-K1 Ca PAM -8 and CHRM1 PAM 0.
Screening C[N+](C)(C)C/C=C1/COCO1 returned M1 ag 91*, CHRM1 antagonist 96*, CHO-K1 Ca antag -7, CHO-K1 Ca ag 0, CHO-K1 Ca PAM 19 and CHRM1 PAM -17.
For COc1ccc(NC(=O)Nc2cc(C)cc(C)c2)cn1 the results were M1 ag 1, CHRM1 antagonist -8, CHO-K1 Ca antag -3, CHO-K1 Ca ag 5, CHO-K1 Ca PAM 0 and CHRM1 PAM 4.
O=S(=O)(/N=S1\CC=CCN1S(=O)(=O)c1ccccc1)c1ccccc1 (centres undefined) was read as M1 ag 38*, CHRM1 antagonist 4, CHO-K1 Ca antag -5, CHO-K1 Ca ag 35*, CHO-K1 Ca PAM 14 and CHRM1 PAM 5.
For CN(C)c1ccc(-c2nnc(-c3ccccc3F)o2)cc1 the results were M1 ag 0, CHRM1 antagonist -10, CHO-K1 Ca antag 10, CHO-K1 Ca ag 19*, CHO-K1 Ca PAM 3 and CHRM1 PAM 5.
COc1ccccc1C(=O)Nc1ccc(N2CCCCC2)cc1 was read as M1 ag -5, CHRM1 antagonist -8, CHO-K1 Ca antag -22, CHO-K1 Ca ag 1, CHO-K1 Ca PAM 19 and CHRM1 PAM 4.
Cc1cc(C)c(C2=CC(=O)C[C@H](c3ccc4c(c3)OCO4)C2)c(C)c1 was read as M1 ag -3, CHRM1 antagonist 14, CHO-K1 Ca antag -16, CHO-K1 Ca ag 0, CHO-K1 Ca PAM 15 and CHRM1 PAM -8.
For COc1cccc(NC(=O)CN(C)C(=O)c2ccc(Cl)c(S(=O)(=O)N3CCCCCC3)c2)c1 the results were M1 ag -1, CHRM1 antagonist 1, CHO-K1 Ca antag 13, CHO-K1 Ca ag 0, CHO-K1 Ca PAM -22 and CHRM1 PAM 5.
`CC(C)[C@H](NC(=O)c1c(F)cccc1F)C(=O)Nc1cccc(Br)c1` gave M1 ag -2, CHRM1 antagonist -6, CHO-K1 Ca antag 6, CHO-K1 Ca ag 19*, CHO-K1 Ca PAM 3 and CHRM1 PAM 5.
Screening CCc1ccc(NC(=O)C(C)OC(=O)/C=C/c2ccc(O)c(OC)c2)cc1 (centres undefined) returned M1 ag 34*, CHRM1 antagonist -4, CHO-K1 Ca antag -8, CHO-K1 Ca ag 25*, CHO-K1 Ca PAM -12 and CHRM1 PAM -7.
Screening COc1cc(CN2C[C@@H](CO)O[C@@H](n3cnc4c(NC5CCC5)ncnc43)C2)cc(OC)c1OC returned M1 ag 3, CHRM1 antagonist -8, CHO-K1 Ca antag -9, CHO-K1 Ca ag 0, CHO-K1 Ca PAM 32 and CHRM1 PAM 5.
For O=C(COC(=O)C12CC3CC(CC(C3)C1)C2)NNC(=O)c1ccccc1 the results were M1 ag 1, CHRM1 antagonist -9, CHO-K1 Ca antag -7, CHO-K1 Ca ag 2, CHO-K1 Ca PAM 22 and CHRM1 PAM 12.
For Nc1c(N(CCC2=CCCCC2)C(=O)c2ccco2)c(=O)[nH]c(=O)n1Cc1ccccc1 the results were M1 ag -3, CHRM1 antagonist -8, CHO-K1 Ca antag -3, CHO-K1 Ca ag 1, CHO-K1 Ca PAM 14 and CHRM1 PAM 10.
For COc1ccccc1C(=O)NCCC(=O)NC1CCCC(C)C1C (centres undefined) the results were M1 ag -2, CHRM1 antagonist -7, CHO-K1 Ca antag -12, CHO-K1 Ca ag 4, CHO-K1 Ca PAM 20 and CHRM1 PAM 6.
Screening c1ccc(CN2CCN(C(c3ccccc3)c3ccccc3)CC2)cc1 returned M1 ag -9, CHRM1 antagonist 44*, CHO-K1 Ca antag -10, CHO-K1 Ca ag 0, CHO-K1 Ca PAM 15 and CHRM1 PAM -25.
For O=[N+]([O-])c1ccc(CS(=O)(=O)c2ncn[nH]2)cc1 the results were M1 ag -4, CHRM1 antagonist 6, CHO-K1 Ca antag -2, CHO-K1 Ca ag 3, CHO-K1 Ca PAM 5 and CHRM1 PAM -2.
CCCC1(C(=O)OC)NC(c2ccc(OC)c(OC)c2)C2C(=O)N(c3ccc4c(c3)OCO4)C(=O)C21 (centres undefined) was read as M1 ag 1, CHRM1 antagonist 2, CHO-K1 Ca antag 15, CHO-K1 Ca ag 0, CHO-K1 Ca PAM -6 and CHRM1 PAM 3.
`COc1ccc(CCN(C)C(=O)Cc2ccc(-c3ccccc3)cc2)cc1OC` gave M1 ag 2, CHRM1 antagonist 10, CHO-K1 Ca antag 24*, CHO-K1 Ca ag 12, CHO-K1 Ca PAM -26 and CHRM1 PAM -6.
`O=C(Nc1nnc(SCC(=O)N2CCCCC2)s1)c1c(F)cccc1F` gave M1 ag 4, CHRM1 antagonist -27, CHO-K1 Ca antag -23, CHO-K1 Ca ag 0, CHO-K1 Ca PAM -5 and CHRM1 PAM 28*.
O=C(N/C(=C/c1ccco1)C(=O)N1CCCCCC1)c1ccccc1 was read as M1 ag -2, CHRM1 antagonist -11, CHO-K1 Ca antag -12, CHO-K1 Ca ag 1, CHO-K1 Ca PAM 8 and CHRM1 PAM 12.
For CCCOC(=O)c1ccc(Oc2coc3c(CN(CC)CC)c(O)ccc3c2=O)cc1 the results were M1 ag -11, CHRM1 antagonist 89*, CHO-K1 Ca antag 3, CHO-K1 Ca ag 0, CHO-K1 Ca PAM -5 and CHRM1 PAM -26.
`COc1ccc(NC2CCCN(C(=O)CCCn3cncn3)C2)cc1` (centres undefined) gave M1 ag -1, CHRM1 antagonist 2, CHO-K1 Ca antag 11, CHO-K1 Ca ag 18*, CHO-K1 Ca PAM 4 and CHRM1 PAM 2.
For COc1ccc(CN2CCCC(C(=O)c3ccc(Cl)cc3)C2)cc1Cn1cccn1 (centres undefined) the results were M1 ag -8, CHRM1 antagonist 58*, CHO-K1 Ca antag -5, CHO-K1 Ca ag 5, CHO-K1 Ca PAM -10 and CHRM1 PAM -26.
